Shown are actives, neighbours in structure and some others; about 20% of the full set was active somewhere.
HCMV antiviral: qHTS Assay for inhibitors of the human cytomegalovirus (HCMV). HFF cells, HCMV-luciferase reporter, 72 h; hits give low values. activity change, negative = inhibition, % at 57.5 µM. actives 4.5% (n = 410,000); in the data active = activity change below about -60%; inconclusive = no clear call, values can overlap the other calls; inactive = above about -39%; also: % is scaled to controls: 0 for no effect and ±100 for the full control effect
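Screen run at 2 compound doses on HFFs infected with reporter HCMV, MOI 1 PFU/cell. Luciferase activity from cell lysates at 72 h post infection gave inhibition relative to buffer-only and Salinomycin wells.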
Shiga inhibitor: A qHTS for Small Molecule Inhibitors of Shiga Toxin. actives 9.2% (n = 290,000). Vero cells, Shiga toxin protein synthesis inhibition reporter. inhibition, % at 38.7 µM; in the data active = inhibition mostly above about 28%, no sharp cut-off; inactive = mostly below about 43%; also: 0% is about no effect
CHX counter: Cycloheximide Counterscreen for Small Molecule Inhibitors of Shiga Toxin; cell reporter, cycloheximide protein synthesis inhibition counterscreen; max response, %; actives 12% (n = 300,000); in the data active = max response mostly above about 13%, no sharp cut-off; inactive = mostly below about 14%; also: read at 38.3 µM for the half of the compounds with a filed dose; 0% is about no effect
Pf growth 96h: Primary qHTS for delayed death inhibitors of the malarial parasite plastid, 96 hour incubation; P. falciparum luciferase reporter growth, 96 h; Potency, µM (titrated, usually from 28.7 µM), for inactives: at the highest dose activity change, negative = inhibition, actives largely listed as inhibitors; actives 6.9% (n = 320,000); also: potency is read from the fitted curve at half-maximal effect; % is scaled to controls: 0 for no effect and ±100 for the full control effect
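Compounds incubated with erythrocytes infected by luciferase-expressing P. falciparum (2% hematocrit, 0.05% parasitemia final) for 96 hours, 37 C in 5% CO2. Growth inhibition scored as decreased luciferase luminescence.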
Pf growth 48h: Primary qHTS for delayed death inhibitors of the malarial parasite plastid, 48 hour incubation | P. falciparum luciferase growth in erythrocytes, 48 h | Potency, µM (top dose mostly 28.7 µM), inactives show at the top dose activity change, negative = inhibition, actives largely listed as inhibitors | actives 5.9% (n = 310,000) | AID 504832, 2011; also: potency is read from the fitted curve at half-maximal effect; % is scaled to controls: 0 for no effect and ±100 for the full control effect
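Cell-based growth assay: transgenic P. falciparum expressing firefly luciferase, cultured in red cells within RPMI 1640 containing 0.5% w/v Albumax, 24 mM bicarbonate and gentamycin. A drop in luciferase activity indicates inhibition.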
Active calls of the source: *; ? = inconclusive; · = no result shown; [ ] = remark or other dose. Unless noted, calls follow the shape of the dose curve; as a rule, active = well fitted inhibition curve with a large enough effect; inconclusive = small, poorly fitted or top-dose-only effect, or another doubt; inactive = no such curve, though single readings can be large or run the other way.

SMILES | HCMV antiviral | Shiga inhibitor | CHX counter | Pf growth 96h | Pf growth 48h
Nc1c(C(=O)N2CCCC2)sc2nc3c(cc12)CCCCCC3 | 38 | 103* | 44* | 84% | 236%
COC(=O)CCCNC(=O)c1ccc2nc(Cc3ccc(OC)cc3)oc2c1 | 34 | 60 | 14* | 33% | 0%
O=C(C1=C[C@H](c2csc3ccccc23)C[C@H](OCCCCO)O1)N1CCN(Cc2ccc3c(c2)OCO3)CC1 | -14 | -11 | 11 | 1.5µM* | 2.3µM*
O=C(Cn1nnc(-c2ccc(F)cc2)n1)OCC(=O)c1ccccc1 | 22 | 11 | -1 | 65% | 21%
COc1cccc(CNC(=O)CSc2nc3ccccc3nc2Cc2ccc(C)cc2)c1OC | -92* | · | · | · | ·
COc1cc([C@@H]2CC=C(C(=O)O)[C@H](c3ccc(Cl)cc3)N2S(=O)(=O)c2ccc(C)cc2)cc(OC)c1OC | 27 | · | · | 9.3µM* | 9.3µM*
COC(CN(C)C(C(=O)NC1CCCCC1)c1ccccc1)OC (stereo not given) | 17 | -8 | -4 | -25% | -22%
O=C(NC(=S)Nc1cccc2c(O)cccc12)c1ccccc1[N+](=O)[O-] | 14 | 18 | 12 | ? | 8%
CC(=O)N1CCSc2ccc(S(=O)(=O)NCCc3ccc(Cl)cc3)cc21 | -60* | -3 | 1 | ? | -16%
O=C(Nc1cccc(Cl)c1)c1ccc(F)c(S(=O)(=O)NCc2cccs2)c1 | -93* | 20 | 1 | -9% | 2%
CCOC(=O)c1c(-c2ccc(OC)cc2)csc1NC(=O)CSc1ccccc1 | -16 | 8 | -1 | 13µM* | ·
Cc1ccc(C(=O)N/N=C\c2cccc(OC(=O)c3cccc(F)c3)c2)cn1 | -10 | 43* | 20* | -1% | 14%
COC(=O)c1scc(C)c1NC(=O)C(Cl)c1ccccc1 (stereo not given) | -28 | -5 | -4 | ? | ?
O=C(Nc1ccccc1)OCCNC(=O)c1ccccc1 | 34 | 73 | 8 | ? | 20%
CCOc1cccc(C(=O)Nc2ccc3oc(Cc4ccc(Cl)cc4)nc3c2)c1 | -60* | 9 | 1 | · | ·
O=C(O)Cc1ccc(C(=O)c2ccc(Cl)cc2Cl)s1 | -19 | 15 | 19 | 28% | 0%
Cc1c(C(=O)OC(C)C)[nH]c2c1C(=O)CC(C)(C)C2 | 19 | -2 | 11* | · | 2%
CC(Oc1ccccc1)C(=O)N=C1SC2CS(=O)(=O)CC2N1CCc1ccccc1 (stereo not given) | 0 | -6 | -2 | ? | ?
C[C@]12C=CC(=O)C=C1CC[C@@H]1C2[C@@H](O)C[C@@]2(C)C1CC[C@]2(O)C(=O)COC(=O)CCC(=O)O (stereo not given in full) | 22 | -13 | -4 | 25% | -16%[0.00184 µM]
Cc1nn(-c2cc(N3CCCCCC3)ccc2[N+](=O)[O-])c(=O)c2ccccc12 | -32 | 16 | -1 | · | ?
C#CCOCCOCCOCCNc1nc(N2CCN(C(=O)[C@H](CCC(=O)O)n3cc(C(N)Cc4ccc(O)cc4)nn3)CC2)nc(N2CCN(C(=O)[C@H](Cc3cc4ccccc4[nH]3)n3cc(C(N)CC(C)C)nn3)CC2)n1 (stereo not given in full) | · | -12 | -3 | 4% | 24%
COCCOC(=O)CSc1ncccc1-c1nc2cc(C)c(C)cc2[nH]1 | 0 | 71 | 33* | 15% | 118%
C[C@@H]1CCC(=O)N(CC[C@H](Sc2ccc(Br)cc2)c2ccccc2)CC1 | 8 | · | · | ? | ?
Oc1ccc(C2=NN(c3ccccc3)C(c3ccc(F)cc3)C2)cc1 (stereo not given) | 22 | 29 | 9 | ? | 9.3µM*
Cc1cc(C)c(C#N)c(SCc2ccc(F)cc2)n1 | ? | 7 | -3 | -3% | ?
SMILES | HCMV antiviral | Shiga inhibitor | CHX counter | Pf growth 96h | Pf growth 48h
CN(C(=O)COC(=O)c1ccc(=O)n(Cc2ccccc2)n1)C1CCS(=O)(=O)C1 (stereo not given) | -29 | · | · | 42% | 10%
CCOc1ccc2nc(SCC(=O)N(C)C)[nH]c2c1 | 41 | 74* | 71* | 204% | ·
CCSC1=C(C#N)C(c2cccc(O)c2)CC(=O)N1 (stereo not given) | 61 | -8 | 0 | -28% | ·
O=C(Cn1c(=O)n(-c2ccc(Cl)cc2)c(=O)c2c3c(sc21)CCC3)c1ccc(F)cc1 | -30 | · | · | · | ·
COc1ccc(CNC(=O)[C@@H](Cc2ccccc2)NC(=O)CC[C@H]2O[C@@H](n3ccc(=O)[nH]c3=O)[C@H](O)[C@@H]2O)cc1 | 13 | · | · | · | ·
NC(=S)N/N=C\c1c(OCc2ccccc2Cl)ccc2ccccc12 | -97* | 1 | 8 | 42% | 10µM*
C/C(=N\N=C\c1ccc(N(C)C)cc1)c1cccc([N+](=O)[O-])c1 | 169 | 50* | 37* | ? | 67%
O=C(CSc1ccc([N+](=O)[O-])cn1)Nc1ccc2c(c1)OCCO2 | 5 | 34 | 17* | 40% | -5%
CC(=O)Nc1ccc2oc(-c3ccccc3Br)nc2c1 | 77 | 93* | 71* | 1% | ·
Cn1c(CCNC(=O)c2ccco2)nc2cc(NS(=O)(=O)c3ccc(Cl)cc3)ccc21 | -3 | 27 | -4 | 9.3µM* | ?
Cc1cc(C)n(CCc2nc3c4ccccc4nc(N4CCN(c5ccc(F)cc5)CC4)n3n2)n1 | -15 | · | · | · | ·
CC(C)c1ccc(NC(=O)c2ccc(F)c(S(=O)(=O)N3CCN(c4ccccc4F)CC3)c2)cc1 | -37 | · | · | · | ·
Cc1ccc(CNC(=O)CN(c2ccc(C(C)C)cc2)S(=O)(=O)c2c(C)noc2C)cc1 | 10 | -3 | 1 | 10µM* | -8%
CC1=C(C(=O)Nc2ccc(CC(=O)NCc3ccc(OC(C)C)cc3)cc2)SCCO1 | 1 | 82* | 42* | ? | 102%
CC(=O)Nc1ccc(NC(=O)Cc2ccc(S(=O)(=O)N3CCCCC3)s2)cc1 | -16 | -6 | 1 | ? | -16%
Cc1ccc(-n2ncc3c(N4CCCCCC4)ncnc32)cc1C | -98* | · | · | · | ·
O=C(Nc1ccc(F)c(S(=O)(=O)N2CCOCC2)c1)C1CCCCC1 | -1 | · | · | ? | 13µM*
CCOc1cccc(=NC2CCCCC2)c2c(C)n(C)c(C)c12 | -110* | 13 | 2 | ? | 1.9µM*
CC(C)(C)c1ccc(NC(=O)COC(=O)c2ccc3ncsc3c2)cc1 | -9 | · | · | -66% | 36%
Cc1ccc(SCc2cc(=O)[nH]c(N3CCN(Cc4ccccc4)CC3)n2)cc1 | -8 | 22 | -2 | 99% | -8%
CCOC(=O)c1c(-c2ccccc2)csc1NC(=O)/C(C#N)=C/c1ccc(O)c(OC)c1 | -65* | 2 | 0 | ? | ?
CCN(CC)S(=O)(=O)c1cc(OC)ccc1N=Nc1ccc(O)c2ncccc12 | -97* | 9 | -6 | 39% | ?
CC(C)(C)NC(=O)c1ccccc1-c1nc(-c2ccccc2Cl)no1 | 7 | 30 | 25* | 2.1µM* | 30%
CC(C)(CC(=O)O)CC(=O)N1CCN(c2cc(C(F)(F)F)nc3ccccc23)CC1 | · | -5 | -2 | -21% | -20%
FCCCOc1ccc(-c2nccc(-c3ccc(Br)cc3)n2)cc1 | -13 | 23 | 8 | 87% | 7%

Compound activity as filed in PubChem BioAssay.
